An excerpt weighted towards active compounds, which were near 3.6% of everything screened.
PTAP-TSG101 blk = blocks PTAP binding to human TSG101, validation; Potency, µM (top dose mostly 115 µM), hits mostly inhibitors; Q99816; Fluorescence polarization, FITC-PTAP peptide/Tsg101, 20 min; 44,000 tested, under 10 active; note: potency is the fitted concentration of half-maximal effect; 0% is about no effect
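Fluorescence polarization: Tsg101 binding domain (10 uM final) in 10 mM HEPES pH 7.5, 0.15 M NaCl, 0.01% Tween 20, 3 mM EDTA, 0.1 mM TCEP; compounds pinned; FITC-PTAP peptide 50 nM final; 20 min, r.t.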
GALK inh = inhibitors of human galactokinase (GALK) | recombinant GALK, Kinase-Glo ATP luminescence, 1 h | P51570 | 44,000 tested, under 10 active | Potency, µM (doses to about 57.5 µM), for the others: at the highest dose activity, negative = inhibition, most hits filed as inhibitors;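 note: plate controls were full GALK reaction for no effect and reaction lacking GALK for full effect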
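5 nM GALK with 35 µM ATP and 100 µM galactose in HEPES pH 8.0, MgCl2, NaCl, DTT, BSA; 1 h RT reaction, remaining ATP detected by Kinase-Glo Plus luminescence after 10 min; qHTS concentration series.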
HTT prom inh = inhibitors of huntingtin promoter activity; HEK293 HTT promoter firefly luciferase reporter, 24 h; Potency, µM (series often up to 57.5 µM), for inactives: at the highest dose activity change, negative = inhibition, actives largely listed as inhibitors; 48,000 compounds, 0.93% hits; note: potency is the fitted concentration of half-maximal effect; nearly all actives have a fitted effect of over 50% in size
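Firefly luciferase readout (Dual-Glo, 10 min RT) after 24 h, 37 °C compound exposure (final up to 57.5 uM) of HEK293 reporter cells cultured 24 h beforehand; PTC124 at 50 uM final as control inhibitor; activity scaled vehicle 0%, zero RLU -100%.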
HTT-AS act = HTT-AS promoter activation; 48,000 compounds, 0.24% hits; HEK293 HTT-AS promoter firefly luciferase reporter, 24 h; response scale: percent change from vehicle, -100% = no light; Potency, µM (titrated, usually from 57.5 µM), for inactives: top-dose activity change, positive = activation, most hits filed as activators; note: potency is the fitted concentration of half-maximal effect; nearly all actives have a fitted effect of over 55% in size
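Quantitative HTS used concentration series of up to 57.5 uM final on HEK293 luciferase reporter cells, 24 h at 37 degrees C. Readout was Dual-Glo firefly luminescence.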
B2AR arrestin ag = agonists recruiting beta-arrestin to human beta2-adrenergic receptor; 44,000 tested, under 10 active; P07550; HTLA Tango cells, beta-arrestin recruitment, luciferase luminescence, 18 h; Potency, µM (doses to about 46.1 µM), most hits filed as activators; AID 1347077;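 note: potency is the fitted concentration of half-maximal effect; 0% = DMSO and full agonism = EC100 isoproterenol or metaproterenol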
Target sequence (P07550 whole entry, looked up): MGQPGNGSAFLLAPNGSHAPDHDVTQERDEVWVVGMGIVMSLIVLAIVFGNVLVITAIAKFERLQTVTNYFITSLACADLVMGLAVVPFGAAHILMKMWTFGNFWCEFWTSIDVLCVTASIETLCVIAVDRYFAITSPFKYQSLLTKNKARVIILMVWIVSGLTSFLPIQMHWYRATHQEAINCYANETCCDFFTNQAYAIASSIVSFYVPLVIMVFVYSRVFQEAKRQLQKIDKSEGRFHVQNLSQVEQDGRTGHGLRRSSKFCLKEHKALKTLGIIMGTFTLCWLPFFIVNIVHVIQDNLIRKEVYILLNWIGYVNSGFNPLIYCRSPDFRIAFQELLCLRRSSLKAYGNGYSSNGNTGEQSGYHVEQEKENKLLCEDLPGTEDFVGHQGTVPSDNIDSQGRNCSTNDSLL
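First, Tango cells carrying beta2-AR and beta-arrestin fusions received compound up to 46 microM. After 18 hr at 37 degrees C, luciferase substrate was added for 15 minutes, then luminescence gave %Activity for curve fitting.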
DRV1 agonist = activates human resolvin D1 receptor GPR32; CHO-K1 GPR32 beta-arrestin PathHunter luminescence, 90 min; zero percent set by DMSO-only wells; activation, % at 76.9 µM; 48,000 compounds, 2.5% hits; AID 1346428;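 active = activation of at least 60% and not above a set upper limit, about 1 call in 100 departs from these limits; inconclusive = activation of 40% to 60%, or above that upper limit; inactive = activation under 40%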; note: 0% is about no effect
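Step 1: seed CHO-K1 GPR32 beta-arrestin cells, 2,500/well, overnight at 37 °C. Step 2: add compounds, 90 min at 37 °C. Step 3: detection reagent, 1 h ambient, then luminescence.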
* marks the source's active call; other numbers are inactive results; i = inactive; ? = inconclusive; . = no result given; ! = not active in a repeat; [ ] = dose if it differs, or a comment. Unless noted, calls come from the whole dose curve; as a rule, active = well fitted curve in the direction sought with a large enough effect; inconclusive = small, poorly fitted or top-dose-only effect, or another doubt; inactive = no such curve, though single readings can be large; an effect the other way counts as inactive or inconclusive.

SMILES | PTAP-TSG101 blk | GALK inh | HTT prom inh | HTT-AS act | B2AR arrestin ag | DRV1 agonist
Fc1ccccc1Cc1cn2cc(-c3ccc(Cl)cc3)nc2s1 | i | 6% | 3% | ? | i | 68*
C[n+]1c2cc(N)ccc2cc2ccc(N)cc21 (tested in a mixture with another compound) | . | . | -29% | -39% | . | 15
COc1ccccc1N1CCN(C(CNC(=O)C(=O)NCc2ccc(F)cc2)c2cccnc2)CC1 (stereo not given) | i | 0% | ? | -78% | i | 8
CC(=O)[C@]1(O)Cc2c(O)c3c(c(O)c2[C@@H](O[C@H]2C[C@H](N)[C@@H](O)[C@H](C)O2)C1)C(=O)c1ccccc1C3=O | . | . | ? | -28% | . | .
Cc1ccc(CN(C(=O)COc2ccc(C(C)C)cc2)C2CCS(=O)(=O)C2)o1 (stereo not given) | i | 1% | ? | -16% | i | 61*
CCN(c1ccc(C)cc1)S(=O)(=O)c1nnc(NC(=O)c2cccs2)s1 | i | -7% | ? | -34% | i | 85*
COc1cccc(Cn2cnc3c2c(=O)n(C)c(=O)n3C)c1 | i | 1% | 14µM* | -51% | i | 22
CCOc1ccc(-c2nnc(SCC(=O)c3ccc(F)cc3)n2-c2ccccc2)cc1 | i | 10% | -24% | -37% | i | -12
COc1ccccc1C1NC(=O)c2n[nH]c(-c3cccs3)c21 (stereo not given) | i | 0% | ? | -33% | i | 104*
CCOC(=O)c1cccc(NS(=O)(=O)c2ccc3[nH]c4c(c3c2)CCCC4)c1 | i | 3% | -29% | -39% | i | 82*
Cc1ccccc1NC(=O)c1ccc2[nH]c(C)c(C)c2c1 | i | -1% | 73% | ? | i | -4
CCOC(=O)c1cnc2c(ccc3ccccc32)c1Nc1ccccc1OC | i | -20% | ? | -10%[11.5 µM] | i | 85*
Cn1c2ccccc2c2c(C(=O)N3CCN(c4cccc(C(F)(F)F)c4)CC3)cn(C3CCCCC3)c(=O)c21 | i | 4% | ? | -26% | i | -30
CCCCOC(=O)CC(CC(=O)OCCCC)(OC(C)=O)C(=O)OCCCC | . | . | 1% | -4% | . | -6
COc1ccc(NC(=O)c2ccco2)cc1NC(=O)COc1ccccc1Cl | i | 1% | ? | -23% | i | 64*
C[C@@H](CN1CC(=O)NC(=O)C1)N1CC(=O)NC(=O)C1 | . | . | -22% | -31% | . | -71
COc1ccccc1C(=O)OCc1cc(=O)n2c(C)csc2n1 | i | 0% | 59% | 11µM* | i | 37
Cc1ccc(-n2ncc3c(N(CC(C)C)CC(C)C)ncnc32)c(C)c1 | i | -1% | ? | -19% | i | 30
CCc1cccc(NS(=O)(=O)c2ccc(-n3cccn3)cc2)c1 | i | 1% | 35µM* | -40% | i | 86*
COc1cccc(Nc2nc3cc(C)ccc3nc2NS(=O)(=O)c2ccc(Cl)cc2)c1 | i | 0% | ? | -60% | i | 29
O=C(Nc1ccc(C(F)(F)F)cc1)C1CCC(CNS(=O)(=O)c2cccc3nsnc23)CC1 (stereo not given) | i | 0% | -41% | -19% | i | 114*
Cc1cc(C)cc(Nc2ncnc3sc4c(c23)CCCC4)c1 | i | 1% | -7% | -16% | i | -6
CC(C)c1ccc(C2=CC(c3cccc(Cl)c3)n3c(nc4ccccc43)N2)cc1 (stereo not given) | i | -1% | ? | ? | i | 47
Cc1ccc(NC(=O)c2ccc(F)c(S(=O)(=O)NCCc3ccccc3)c2)cc1F | i | -2% | 28µM* | -39% | i | 20
CCOc1ccccc1CNC(=O)Cn1nc(N2CCN(c3ccccc3)CC2)ccc1=O | i | 1% | 3% | -18% | i | 61*
SMILES | PTAP-TSG101 blk | GALK inh | HTT prom inh | HTT-AS act | B2AR arrestin ag | DRV1 agonist
O=C(c1ccc(F)cc1)N1CCC(c2nc3ccccc3s2)CC1 | i | -5% | ? | -12%[11.5 µM] | i | 64*
CC1=C(/C=C/C(C)=C/C=C/C(C)=C/C(=O)Nc2ccc(O)cc2)C(C)(C)CCC1 | . | . | -17% | -27% | . | 84*!
COc1ccccc1CNC(=O)Cn1c(=O)oc2cc(S(=O)(=O)N3CCC(C)CC3)ccc21 | i | 4% | ? | -25% | i | 78*
CCOC(=O)c1ccc(NS(=O)(=O)c2ccc(Br)s2)cc1 | i | 2% | -15% | -17% | i | 66*
COc1cccc(NC(CNS(=O)(=O)c2ccc(C)cc2)c2ccccc2)c1 (stereo not given) | i | 6% | ? | -22% | i | 31
Cc1cc(N2CCCCC2)nc2ccc(NC(=O)c3ccc(F)cc3)cc12 | i | 1% | -20% | -24% | i | 105*
CC(C)Oc1ccc(CNC(=O)Nc2ccc3c(c2)N(C)C(=O)c2ccccc2S3)cc1 | i | 4% | 25µM* | -50% | i | -15
COc1ccc(S(=O)(=O)N(C(=O)c2ccncc2)c2ccc3oc(C)c(C(C)=O)c3c2)cc1 | i | 0% | 14µM* | -51% | i | 12
CC(C)c1cc(C(C)C)c(CC(=O)NS(=O)(=O)Oc2c(C(C)C)cccc2C(C)C)c(C(C)C)c1 | . | . | ? | -10% | . | .
Cc1ccc(CCNC(=O)CN2CCN(Cc3ccc(Cl)cc3)C2=O)cc1 | i | -8% | -15% | -7% | i | 60*
CC(C)(C)c1ccc(S(=O)(=O)N2CCC(c3ccncc3)CC2)cc1 | i | 1% | 16µM* | -88% | i | -1
Cc1cccc(N2CCN(C(=O)Cn3c(=O)c4cccn4c4ccc(F)cc43)CC2C)c1 (stereo not given) | i | -1% | -17% | -26% | i | -37
C[C@H](CCC(=O)O)[C@H]1CC[C@H]2[C@H]3[C@@H](CC[C@]12C)[C@@]1(C)CC[C@@H](O)C[C@H]1C[C@@H]3O | . | . | -5% | -22% | . | .
Cc1nn2c(=O)cc(COC(=O)c3cccc(NC(=O)COc4ccccc4C)c3)nc2s1 | i | 1% | 3.2µM* | -90% | i | -16
CN1C(=O)c2ccccc2Sc2ccc(NC(=O)N3CCN(c4ccccc4)CC3)cc21 | i | 1% | 25µM* | -62% | i | 0

Screens as filed in PubChem.
